Targets with a hit are over-represented here; the source holds about 8,800 in all. About 0.5% of all pairs of compound and target were hits. Values without a mark were called inactive.
Columns and labels:
Test in all cases: log2 fold change, soluble protein after heating vs DMSO (PISA); higher = thermal stabilisation; K562 lysate, 10 uM; active = over 0.2 and 3.5 SD of the protein, either way, in both replicates (recomputed)
[1] = compound: NCC(=O)Nc1ccc(-n2nc(C(F)(F)F)cc2-c2ccc3c(ccc4ccccc43)c2)cc1
How it was run: (§1)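 Dounce homogenisation of K562 pellets in PBS pH 7.4 with 1 mM MgCl2 produced a crude extract, used at 1 mg/mL protein. Exposure to 10 μM compound lasted 30 min, and aliquots were then heated for 3 min across 48°C-58°C, pooled and brought to 0.5% NP-40 at 4°C. The supernatant after 21,000xg for 90 min was quantified by TMTpro 16plex LC-MS/MS with channel sums equalised. Duplicate values are given as log-two fold change in thermal stability relative to solvent controls.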

vorinostat = compound: O=C(CCCCCCC(=O)Nc1ccccc1)NO [vorinostat]
How it was run: as §1

silmitasertib = compound: O=C(O)c1ccc2c(c1)nc(Nc1cccc(Cl)c1)c1ccncc12 [silmitasertib]
How it was run: as §1

[2] = compound: O=C1NC(=O)C(c2cnc3ccccn23)=C1c1cn2c3c(cc(F)cc13)CN(C(=O)N1CCCCC1)CC2
How it was run: as §1

entospletinib = compound: c1cn2cc(-c3ccc4cn[nH]c4c3)nc(Nc3ccc(N4CCOCC4)cc3)c2n1 [entospletinib]
How it was run: as §1

UniProt A8MTT3, sequence (A8MTT3 whole entry, looked up): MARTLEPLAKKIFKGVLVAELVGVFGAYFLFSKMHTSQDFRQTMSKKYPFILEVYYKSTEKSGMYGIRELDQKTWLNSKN
UniProt Q8WUX2, sequence (Q8WUX2 whole entry, looked up): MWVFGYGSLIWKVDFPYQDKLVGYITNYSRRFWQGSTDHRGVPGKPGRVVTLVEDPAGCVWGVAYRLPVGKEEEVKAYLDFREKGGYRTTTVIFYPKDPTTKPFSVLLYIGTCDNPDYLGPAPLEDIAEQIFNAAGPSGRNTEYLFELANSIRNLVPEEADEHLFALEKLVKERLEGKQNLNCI
UniProt P55212, sequence (P55212 whole entry, looked up): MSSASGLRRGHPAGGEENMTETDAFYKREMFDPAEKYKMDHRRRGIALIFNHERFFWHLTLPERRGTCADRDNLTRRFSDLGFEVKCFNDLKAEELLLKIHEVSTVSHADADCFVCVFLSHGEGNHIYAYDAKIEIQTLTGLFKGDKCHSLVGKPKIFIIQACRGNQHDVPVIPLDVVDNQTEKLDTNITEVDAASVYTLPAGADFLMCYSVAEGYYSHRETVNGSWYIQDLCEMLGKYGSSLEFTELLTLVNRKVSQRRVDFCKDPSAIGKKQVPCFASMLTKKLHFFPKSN
UniProt P33681, sequence (P33681 whole entry, looked up): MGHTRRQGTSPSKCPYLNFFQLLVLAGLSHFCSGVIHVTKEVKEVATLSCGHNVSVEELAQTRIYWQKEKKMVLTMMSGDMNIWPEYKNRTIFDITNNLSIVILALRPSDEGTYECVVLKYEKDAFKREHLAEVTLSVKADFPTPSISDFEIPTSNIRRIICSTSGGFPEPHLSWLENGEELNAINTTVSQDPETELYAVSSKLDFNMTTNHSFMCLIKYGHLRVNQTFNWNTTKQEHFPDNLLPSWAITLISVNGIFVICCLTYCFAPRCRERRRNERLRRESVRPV
UniProt O75808, sequence (O75808 whole entry, looked up): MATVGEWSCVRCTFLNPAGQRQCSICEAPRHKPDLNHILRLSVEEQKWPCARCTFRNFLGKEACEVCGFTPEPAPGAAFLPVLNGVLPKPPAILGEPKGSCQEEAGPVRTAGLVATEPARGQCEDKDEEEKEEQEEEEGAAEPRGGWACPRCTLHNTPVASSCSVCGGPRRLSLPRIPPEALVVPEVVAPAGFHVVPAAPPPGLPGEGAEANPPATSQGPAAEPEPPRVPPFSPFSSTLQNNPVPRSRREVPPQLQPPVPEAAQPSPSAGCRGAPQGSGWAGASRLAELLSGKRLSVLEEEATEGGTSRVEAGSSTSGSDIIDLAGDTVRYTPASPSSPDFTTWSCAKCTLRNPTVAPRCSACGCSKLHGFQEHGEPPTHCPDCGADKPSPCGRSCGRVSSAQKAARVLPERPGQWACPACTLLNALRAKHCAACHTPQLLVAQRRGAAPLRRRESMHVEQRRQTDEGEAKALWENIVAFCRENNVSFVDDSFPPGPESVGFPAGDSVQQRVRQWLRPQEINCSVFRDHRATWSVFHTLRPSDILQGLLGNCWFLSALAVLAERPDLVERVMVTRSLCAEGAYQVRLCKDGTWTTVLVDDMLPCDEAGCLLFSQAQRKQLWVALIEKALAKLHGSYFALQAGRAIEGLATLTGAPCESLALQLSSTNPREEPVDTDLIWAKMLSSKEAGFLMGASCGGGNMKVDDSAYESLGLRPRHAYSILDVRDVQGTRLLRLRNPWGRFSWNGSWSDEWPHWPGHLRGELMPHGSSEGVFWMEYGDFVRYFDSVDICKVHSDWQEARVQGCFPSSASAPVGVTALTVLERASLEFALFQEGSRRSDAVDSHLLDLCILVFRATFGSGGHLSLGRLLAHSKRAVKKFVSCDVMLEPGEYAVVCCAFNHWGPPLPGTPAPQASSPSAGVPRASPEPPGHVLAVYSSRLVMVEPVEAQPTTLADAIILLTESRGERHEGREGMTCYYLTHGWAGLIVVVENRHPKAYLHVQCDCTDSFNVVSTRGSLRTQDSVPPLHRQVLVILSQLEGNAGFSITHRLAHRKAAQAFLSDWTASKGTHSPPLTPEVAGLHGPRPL
UniProt Q86YS7, sequence (Q86YS7 whole entry, looked up): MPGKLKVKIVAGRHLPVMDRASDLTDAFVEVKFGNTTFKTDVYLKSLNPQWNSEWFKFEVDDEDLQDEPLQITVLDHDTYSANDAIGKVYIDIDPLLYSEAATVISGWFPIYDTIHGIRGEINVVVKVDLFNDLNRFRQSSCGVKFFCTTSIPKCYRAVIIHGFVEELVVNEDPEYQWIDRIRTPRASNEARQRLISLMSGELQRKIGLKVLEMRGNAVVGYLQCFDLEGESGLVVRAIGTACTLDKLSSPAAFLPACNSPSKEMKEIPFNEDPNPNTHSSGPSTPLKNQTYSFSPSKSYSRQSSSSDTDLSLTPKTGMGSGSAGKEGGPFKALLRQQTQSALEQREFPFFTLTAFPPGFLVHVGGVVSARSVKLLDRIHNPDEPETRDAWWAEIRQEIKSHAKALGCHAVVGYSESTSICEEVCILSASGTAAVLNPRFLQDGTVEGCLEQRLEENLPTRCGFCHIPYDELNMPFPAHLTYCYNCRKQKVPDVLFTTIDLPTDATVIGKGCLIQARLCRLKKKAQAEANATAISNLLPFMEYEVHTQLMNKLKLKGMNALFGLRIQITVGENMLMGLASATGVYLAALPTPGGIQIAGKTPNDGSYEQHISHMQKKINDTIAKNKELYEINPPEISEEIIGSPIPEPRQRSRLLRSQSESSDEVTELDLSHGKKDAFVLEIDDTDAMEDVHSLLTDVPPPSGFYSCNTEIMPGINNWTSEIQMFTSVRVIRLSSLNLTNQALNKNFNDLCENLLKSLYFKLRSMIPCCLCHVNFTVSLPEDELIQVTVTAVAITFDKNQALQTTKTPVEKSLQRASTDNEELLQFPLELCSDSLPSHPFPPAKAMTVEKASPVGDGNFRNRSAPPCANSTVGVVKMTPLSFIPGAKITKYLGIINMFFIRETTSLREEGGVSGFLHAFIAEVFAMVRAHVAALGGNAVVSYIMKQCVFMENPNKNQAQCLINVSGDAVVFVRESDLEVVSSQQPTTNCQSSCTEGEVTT
UniProt Q96B23, sequence (Q96B23 whole entry, looked up): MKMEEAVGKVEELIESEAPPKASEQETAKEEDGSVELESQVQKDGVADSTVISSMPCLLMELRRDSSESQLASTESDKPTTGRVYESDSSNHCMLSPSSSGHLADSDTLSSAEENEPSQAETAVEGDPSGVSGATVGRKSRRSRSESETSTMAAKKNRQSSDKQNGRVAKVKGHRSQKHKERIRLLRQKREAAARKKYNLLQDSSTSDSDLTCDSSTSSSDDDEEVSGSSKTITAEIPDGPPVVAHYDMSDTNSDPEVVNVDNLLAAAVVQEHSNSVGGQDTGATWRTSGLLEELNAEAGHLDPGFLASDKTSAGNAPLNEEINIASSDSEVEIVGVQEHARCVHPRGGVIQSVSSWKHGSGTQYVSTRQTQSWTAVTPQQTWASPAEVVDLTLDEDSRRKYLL
UniProt O43303, sequence (O43303 whole entry, looked up): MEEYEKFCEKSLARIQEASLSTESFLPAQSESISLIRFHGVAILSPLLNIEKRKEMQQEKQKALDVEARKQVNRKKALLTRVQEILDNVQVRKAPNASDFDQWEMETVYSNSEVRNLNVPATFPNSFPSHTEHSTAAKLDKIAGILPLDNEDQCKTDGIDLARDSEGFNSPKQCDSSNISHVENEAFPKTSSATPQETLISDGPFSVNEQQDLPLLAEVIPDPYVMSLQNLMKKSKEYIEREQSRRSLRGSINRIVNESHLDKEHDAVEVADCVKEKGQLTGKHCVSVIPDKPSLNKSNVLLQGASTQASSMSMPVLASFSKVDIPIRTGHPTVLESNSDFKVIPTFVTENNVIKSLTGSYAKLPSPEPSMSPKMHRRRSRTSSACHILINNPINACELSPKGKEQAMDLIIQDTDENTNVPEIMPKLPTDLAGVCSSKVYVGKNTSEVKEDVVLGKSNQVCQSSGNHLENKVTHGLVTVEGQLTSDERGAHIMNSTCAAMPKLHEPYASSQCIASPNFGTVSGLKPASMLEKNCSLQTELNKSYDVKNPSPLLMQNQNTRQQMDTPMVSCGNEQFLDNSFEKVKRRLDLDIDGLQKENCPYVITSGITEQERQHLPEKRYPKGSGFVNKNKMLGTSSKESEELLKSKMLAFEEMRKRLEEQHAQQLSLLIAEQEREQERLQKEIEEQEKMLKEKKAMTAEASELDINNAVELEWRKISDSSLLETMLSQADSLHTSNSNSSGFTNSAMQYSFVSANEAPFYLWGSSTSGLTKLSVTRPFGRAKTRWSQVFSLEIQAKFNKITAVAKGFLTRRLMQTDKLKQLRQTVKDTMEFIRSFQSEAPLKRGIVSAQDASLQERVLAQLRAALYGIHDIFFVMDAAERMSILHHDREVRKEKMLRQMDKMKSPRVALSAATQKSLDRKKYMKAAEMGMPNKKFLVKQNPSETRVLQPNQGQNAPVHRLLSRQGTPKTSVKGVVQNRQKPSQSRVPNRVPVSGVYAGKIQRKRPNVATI
UniProt P51946, sequence (P51946 whole entry, looked up): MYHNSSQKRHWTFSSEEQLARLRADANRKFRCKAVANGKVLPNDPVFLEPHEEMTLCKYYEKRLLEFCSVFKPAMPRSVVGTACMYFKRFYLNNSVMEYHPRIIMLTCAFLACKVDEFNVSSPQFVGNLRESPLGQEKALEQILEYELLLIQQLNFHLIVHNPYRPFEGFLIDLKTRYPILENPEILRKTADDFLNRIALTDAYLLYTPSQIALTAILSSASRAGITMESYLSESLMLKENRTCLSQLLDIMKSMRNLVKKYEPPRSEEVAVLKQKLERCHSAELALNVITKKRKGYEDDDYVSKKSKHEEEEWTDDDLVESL
UniProt Q15834, sequence (Q15834 whole entry, looked up): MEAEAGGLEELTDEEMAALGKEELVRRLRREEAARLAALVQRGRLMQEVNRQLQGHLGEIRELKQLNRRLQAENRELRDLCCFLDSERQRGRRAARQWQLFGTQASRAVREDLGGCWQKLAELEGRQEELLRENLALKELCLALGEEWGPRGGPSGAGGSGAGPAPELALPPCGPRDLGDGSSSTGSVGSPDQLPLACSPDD
UniProt Q9H3K6, sequence (Q9H3K6 whole entry, looked up): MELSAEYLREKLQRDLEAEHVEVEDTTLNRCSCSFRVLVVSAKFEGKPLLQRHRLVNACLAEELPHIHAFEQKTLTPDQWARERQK

| Target | log2 fold change [1] | log2 fold change (vorinostat) | log2 fold change (silmitasertib) | log2 fold change [2] | log2 fold change (entospletinib) |
| --- | --- | --- | --- | --- | --- |
| CHCHD4 isoform 2 (UniProt Q8N4Q1) | 0.06 | 0.207 | -0.145 | -0.027 | 0.01 |
| C2CD5 isoform 3 (UniProt Q86YS7) | 0.01 | 0.086 | -0.059 | 0.049 | 0.009 |
| CBFA2T3 (UniProt O75081) | -0.004 | -0.4 (active) | 0.009 | -0.019 | -0.012 |
| CEBPZOS (UniProt A8MTT3) | -0.113 | 0.082 | -0.004 | -0.025 | -0.037 |
| CHAC2 (UniProt Q8WUX2) | -0.158 | 0.066 | -0.02 | -0.012 | -0.052 |
| CEP76 (UniProt Q8TAP6) | -0.1 | -0.055 | 0.027 | -0.051 | 0.039 |
| CCDC85B (UniProt Q15834) | -0.039 | 0.088 | 0.042 | -0.077 | -0.397 |
| BET1 (UniProt O15155) | 0.015 | -0.042 | -0.008 | -0.01 | 0.035 |
| CCP110 (UniProt O43303) | -0.033 | -0.102 | -0.131 | -0.124 | 0.045 |
| CD80 (UniProt P33681) | 0.018 | -0.028 | -0.067 | -0.066 | -0.162 |
| CACUL1 (UniProt Q86Y37) | 0.176 | -0.543 (active) | 0.024 | -0.081 | -0.056 |
| CDK5RAP2 (UniProt Q96SN8) | 0.042 | -0.156 | 0 | 0.026 | -0.042 |
| BOLA2 (UniProt Q9H3K6) | -0.085 | 0.1 | 0.039 | -0.039 | -0.015 |
| CHD4 isoform 2 (UniProt Q14839) | 0.023 | -0.284 (active) | -0.006 | 0.015 | -0.01 |
| C18orf25 (UniProt Q96B23) | 0.03 | 0.089 | -0.147 | -0.034 | 0.036 |
| C1orf131 isoform 5 (UniProt Q8NDD1) | 0.059 | -0.445 (active) | -0.025 | 0.039 | -0.013 |
| CCNH (UniProt P51946) | 0.028 | -0.43 (active) | 0.02 | -0.07 | 0.02 |
| CASP6 (UniProt P55212) | -0.014 | -0.049 | 0.045 | -0.018 | -0.01 |
| CARNMT1 (UniProt Q8N4J0) | 0.005 | 0.027 | 0.008 | -0.028 | -0.039 |
| ATG13 isoform 2 (UniProt O75143) | 0.01 | 0.051 | -0.01 | 0.024 | -0.008 |
| CAPN15 (UniProt O75808) | 0.028 | -0.504 (active) | -0.016 | -0.081 | -0.043 |
| AURKAIP1 (UniProt Q9NWT8) | 0.073 | 0.08 | -0.01 | 0.071 | -0.081 |
| CEPT1 (UniProt Q9Y6K0) | -0.037 | 0.103 | -0.016 | 0.029 | -0.016 |
| BLOC1S6 (UniProt Q9UL45) | -0.022 | -0.386 (active) | 0.004 | 0.011 | 0.046 |

Reference: the supplement of paper PMC10849652
